Experimental data published in PubChem BioAssay (EPA / NIEHS).
Active and inactive are the calls of the source. How the source made its calls: active means hit-call score of the fitted dose curve at least 0.9, where 1 is the maximum; inactive means score below 0.9.

Experiments:
[1] = read-out: Thrombomodulin, THBD (gene 7056); test: BSK_CASM3C_Thrombomodulin: BioMAP Diversity Plus: CASM3C Assay for Thrombomodulin Biomarker Activity (AID 2283051); conditions: primary human coronary artery smooth muscle cells; actives raise or lower the signal;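 further: thrombomodulin protein level measured by ELISA 24 h after dosing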
[2] = read-out: Tissue Factor, F3 (gene 2152); test: BSK_CASM3C_TissueFactor: BioMAP Diversity Plus: CASM3C Assay for Tissue Factor Biomarker Activity (AID 2283052); conditions: primary human coronary artery smooth muscle cells; actives raise or lower the signal;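 further: cell surface tissue factor protein level read by ELISA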
[3] = read-out: Interferon-gamma inducible Protein 10 (IP10), CXCL10 (gene 3627); test: BSK_hDFCGF_IP10: BioMAP Diversity Plus: hDFCGF Assay for Interferon-gamma inducible Protein 10 (IP10) Biomarker Activity (AID 2283053); conditions: primary human foreskin fibroblasts; actives raise or lower the signal
How it was run: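 Chemical-treated human skin fibroblasts (primary) were sampled at 24 h for IP-10 by ELISA. Both increases and decreases relative to DMSO were scored.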

[4] = read-out: Urokinase-type plasminogen activator receptor (uPAR), PLAUR (gene 5329); test: BSK_CASM3C_uPAR: BioMAP Diversity Plus: CASM3C Assay for Urokinase-type plasminogen activator receptor (uPAR) Biomarker Activity (AID 2283054); conditions: primary human coronary artery smooth muscle cells; actives raise or lower the signal;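 further: cell-surface uPAR protein level quantified by ELISA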
[5] = read-out: Vascular cell adhesion molecule 1 (VCAM1), VCAM1 (gene 7412); test: BSK_CASM3C_VCAM1: BioMAP Diversity Plus: CASM3C Assay for Vascular cell adhesion molecule 1 (VCAM1) Biomarker Activity (AID 2283055); conditions: primary human coronary artery smooth muscle cells; actives raise or lower the signal;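 further: VCAM-1 protein level quantified by ELISA on the cells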
[6] = read-out: Collagen III, COL3A1 (gene 1281); test: BSK_hDFCGF_CollagenIII: BioMAP Diversity Plus: hDFCGF Assay for Collagen III Biomarker Activity (AID 2283056); conditions: primary human foreskin fibroblasts; actives raise or lower the signal
How it was run: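 Cells: human foreskin fibroblasts, primary. Dosing followed by 24 h incubation, then ELISA for collagen III. Both increases and decreases scored relative to DMSO.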

[7] = read-out: Epidermal growth factor receptor (EGFR), EGFR (gene 1956); test: BSK_hDFCGF_EGFR: BioMAP Diversity Plus: hDFCGF Assay for Epidermal growth factor receptor (EGFR) Biomarker Activity (AID 2283057); conditions: primary human foreskin fibroblasts; actives raise or lower the signal
How it was run: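 Cell-based multiplexed assay in primary human foreskin fibroblasts. EGFR is read by ELISA 24 h after treatment and compared with DMSO controls.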

[8] = read-out: Interleukin-8 (IL8), CXCL8 (gene 3576); test: BSK_hDFCGF_IL8: BioMAP Diversity Plus: hDFCGF Assay for Interleukin-8 (IL8) Biomarker Activity (AID 2283058); conditions: primary human foreskin fibroblasts; actives raise or lower the signal
How it was run: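 IL-8 levels from compound-treated primary human fibroblasts were read by ELISA at 24 h, with DMSO serving as baseline for bidirectional fitting.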

[9] = BSK_hDFCGF_Proliferation: Cell Proliferation Assessment in the BioMAP Diversity Plus: hDFCGF Assay (AID 2283059); conditions: primary human foreskin fibroblasts;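 further: curves fitted for both rise and fall of signal versus DMSO baseline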
How it was run: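 This proliferation readout used SRB total-protein staining of human foreskin fibroblasts […], normalized to DMSO with bidirectional curve fitting.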

[10] = read-out: Macrophage colony-stimulating factor (MCSF), CSF1 (gene 1435); test: BSK_hDFCGF_MCSF: BioMAP Diversity Plus: hDFCGF Assay for Macrophage colony-stimulating factor (MCSF) Biomarker Activity (AID 2283060); conditions: primary human foreskin fibroblasts; actives raise or lower the signal
How it was run: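 M-CSF levels, determined by ELISA, are taken at 24 h after dosing human skin fibroblasts. Responses in either direction are fitted with DMSO serving as the baseline.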

[11] = read-out: Monokine induced gamma interferon (MIG), CXCL9 (gene 4283); test: BSK_hDFCGF_MIG: BioMAP Diversity Plus: hDFCGF Assay for Monokine induced gamma interferon (MIG) Biomarker Activity (AID 2283063); conditions: primary human foreskin fibroblasts; actives raise or lower the signal
How it was run: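 MIG signal, determined by ELISA, reflects 24 h chemical exposure of human skin primary fibroblasts. DMSO serves as negative control and baseline.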

[12] = read-out: Matrix Metallopeptidase 1 (MMP1), MMP1 (gene 4312); test: BSK_hDFCGF_MMP1: BioMAP Diversity Plus: hDFCGF Assay for Matrix Metallopeptidase 1 (MMP1) Biomarker Activity (AID 2283064); conditions: primary human foreskin fibroblasts; actives raise or lower the signal
How it was run: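 MMP1 levels quantified by ELISA 24 h after dosing human dermal fibroblast cultures, with parallel SRB total-protein staining for overt cytotoxicity. Data fitted in both directions against DMSO baseline.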

[13] = read-out: Vascular cell adhesion molecule 1 (VCAM1), VCAM1 (gene 7412); test: BSK_hDFCGF_VCAM1: BioMAP Diversity Plus: hDFCGF Assay for Vascular cell adhesion molecule 1 (VCAM1) Biomarker Activity (AID 2283065); conditions: primary human foreskin fibroblasts; actives raise or lower the signal;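 on AC50: VCAM-1 protein level quantified by ELISA after 24 h chemical exposure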
How it was run: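 Cells are dosed, cultured for 24 h, then VCAM-1 is quantified by ELISA; signal increases and decreases are both fitted relative to DMSO.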

[14] = read-out: Plasminogen activator inhibitor-1 (PAI1), SERPINE1 (gene 5054); test: BSK_hDFCGF_PAI1: BioMAP Diversity Plus: hDFCGF Assay for Plasminogen activator inhibitor-1 (PAI1) Biomarker Activity (AID 2283066); conditions: primary human foreskin fibroblasts; actives raise or lower the signal
How it was run: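 Human skin fibroblast cultures receive chemical for 24 h before PAI-1 is measured by ELISA; signal changes are fitted bidirectionally against DMSO-treated wells.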

[15] = read-out: Intercellular Adhesion Molecule 1 (ICAM1), ICAM1 (gene 3383); test: BSK_KF3CT_ICAM1: BioMAP Diversity Plus: KF3CT Assay for Intercellular Adhesion Molecule 1 (ICAM1) Biomarker Activity (AID 2283067); conditions: primary human keratinocytes with fibroblasts; actives raise or lower the signal
How it was run: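 Dose the keratinocyte/fibroblast co-culture, wait 24 h, measure ICAM-1 by ELISA, then fit increases or decreases against DMSO. Cytotoxicity is checked in parallel cultures by SRB total-protein staining.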

[16] = read-out: Interferon-gamma inducible Protein 10 (IP10), CXCL10 (gene 3627); test: BSK_KF3CT_IP10: BioMAP Diversity Plus: KF3CT Assay for Interferon-gamma inducible Protein 10 (IP10) Biomarker Activity (AID 2283068); conditions: primary human keratinocytes with fibroblasts; actives raise or lower the signal
How it was run: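 Signal is secreted/surface IP-10 by ELISA in a human primary skin co-culture of keratinocytes and foreskin fibroblasts, taken 24 h post-dosing; DMSO served as negative control.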

[17] = BSK_KF3CT_SRB: Viability Assessment in the BioMAP Diversity Plus: KF3CT Assay (AID 2283069); conditions: primary human keratinocytes with fibroblasts;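 further: total protein by sulforhodamine B staining as a cytotoxicity measure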
How it was run: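 Cytotoxicity was gauged by SRB staining (0.1% SRB, 10% TCA fixation, 560 nm) of parallel cultures at 24 h. The cells were primary human skin keratinocytes co-cultured with fibroblasts, and activity was fitted in both directions against DMSO.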

[18] = read-out: Interleukin-1 alpha (IL1a), IL1A (gene 3552); test: BSK_KF3CT_IL1a: BioMAP Diversity Plus: KF3CT Assay for Interleukin-1 alpha (IL1a) Biomarker Activity (AID 2283070); conditions: primary human keratinocytes with fibroblasts; actives raise or lower the signal
How it was run: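 IL-1a was detected by ELISA 24 h after chemical treatment of a co-culture of human skin keratinocytes and foreskin fibroblasts. Gain or loss of signal was fitted against the DMSO baseline.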

Measured: AC50

CN(CCOc1ccc(CC2SC(=O)NC2=O)cc1)c1ccccn1 (stereo unspecified)
active: [2] 5.59 µM | [3] 0.0536 µM | [9] 13.3 µM | [10] 0.0484 µM | [18] 0.582 µM
inactive: [1] | [4] | [5] | [6] | [7] | [8] | [11] | [12] | [13] | [14] | [15] | [16] | [17]

C=C(C)C(=O)O[C@H]1C[C@@H]2CC[C@@]1(C)C2(C)C
active: [2] 9.73 µM | [3] 35.2 µM | [4] 9.04 µM | [5] 12.1 µM | [6] 20 µM | [7] 29.4 µM | [8] 35.3 µM | [9] 13.1 µM | [10] 28.4 µM | [11] 34.8 µM | [12] 34.8 µM | [13] 26.4 µM | [14] 12.8 µM | [15] 28.8 µM | [16] 16.9 µM | [17] 14.6 µM | [18] 20 µM
inactive: [1]

CC(C)Oc1ccccc1O
active: [9] 20 µM
inactive: [1] | [2] | [3] | [4] | [5] | [6] | [7] | [8] | [10] | [11] | [12] | [13] | [14] | [15] | [16] | [17] | [18]

CC1CCC(C(C)CS)CC1S (stereo unspecified)
active: [1] 29.1 µM | [3] 4.25 µM | [4] 20 µM | [5] 28.8 µM | [6] 4.29 µM | [8] 28 µM | [9] 4.84 µM | [10] 6.95 µM | [11] 7.33 µM | [12] 9.03 µM | [13] 2.78 µM | [15] 35.5 µM | [16] 20 µM | [17] 13.8 µM | [18] 30.2 µM
inactive: [2] | [7] | [14]

CNC[C@H](O)c1cccc(O)c1
inactive: [1] | [2] | [3] | [4] | [5] | [6] | [7] | [8] | [9] | [10] | [11] | [12] | [13] | [14] | [15] | [16] | [17] | [18]

CCCCCCCCC=O
inactive: [1] | [2] | [3] | [4] | [5] | [6] | [7] | [8] | [9] | [10] | [11] | [12] | [13] | [14] | [15] | [16] | [17] | [18]

O=C1OC2(c3cc(Br)c(O)c(Br)c3Oc3c2cc(Br)c(O)c3Br)c2c(Cl)c(Cl)c(Cl)c(Cl)c21
inactive: [1] | [2] | [4]
active: [3] 20.8 µM | [5] 9.53 µM | [6] 4.38 µM | [7] 1.96 µM | [8] 22 µM | [9] 4.03 µM | [10] 1.56 µM | [11] 11.6 µM | [12] 3.42 µM | [13] 4.38 µM | [14] 2.43 µM | [15] 8.86 µM | [16] 7.41 µM | [17] 4.07 µM | [18] 3.69 µM
